Results: PubChem BioAssay AID1476 (National Center for Advancing Translational Sciences (NCATS), 2009)
The campaign covered roughly 200,000 compounds. About 4,500 (2.2%) were called active. Not shown: some 12% with an inconclusive outcome. This is one part of a sample in which actives are shown more often than they occur. The call rests on the fitted dose curve; in most records, active means well fitted inhibition curve with a large enough effect; inconclusive means small, poorly fitted or top-dose-only effect, or effect the other way; inactive means flat fitted curve, though single readings scatter.

Biological target: Cruzipain (Trypanosoma cruzi) (UniProt P25779)
Sequence (P25779 123-467 limits assumed): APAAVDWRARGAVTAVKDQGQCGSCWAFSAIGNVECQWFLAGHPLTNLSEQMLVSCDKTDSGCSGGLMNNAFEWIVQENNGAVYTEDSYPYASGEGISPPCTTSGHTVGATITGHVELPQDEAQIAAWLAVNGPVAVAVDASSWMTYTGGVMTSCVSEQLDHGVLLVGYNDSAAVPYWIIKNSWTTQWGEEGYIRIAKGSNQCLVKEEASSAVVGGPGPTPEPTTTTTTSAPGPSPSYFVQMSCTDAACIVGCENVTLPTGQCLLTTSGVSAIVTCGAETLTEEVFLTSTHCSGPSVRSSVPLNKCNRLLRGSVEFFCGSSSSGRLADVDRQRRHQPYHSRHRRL
Assay: qHTS Assay for Promiscuous and Specific Inhibitors of Cruzain (without detergent); further: nearly all actives have a fitted effect of over 40% in size;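 on max response, negative = inhibition: plate controls were enzyme without inhibitor for no effect and buffer without enzyme for full effect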
Conditions: purified cruzain, Z-FR-AMC fluorescence, no detergent
Outline: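 Purified cruzain at 1.5 nM, pre-incubated 15 min with compound at room temperature in 100 mM sodium acetate pH 5.5, 5 mM DTT, 0.00005% Triton X-100. Reaction started with 2 uM Z-FR-AMC; AMC fluorescence increase over 60 s gives rate.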
Potency means the concentration at half of the fitted maximal effect.

Compound	Potency	max response, negative = inhibition
COc1c(C)cccc1C(=O)Nc1cc(Cl)ccc1N1CCOCC1	–	-1.36% (inactive)
CCCc1nnc(NC(=O)c2cccs2)s1	–	0.875% (inactive)
Cc1nnc(NCc2ccccc2)c2c1nnn2Cc1ccc(F)cc1	–	10.1% (inactive)
CCCN(CCC)CCCNC(=O)Cn1cc2c(n1)-c1c(oc(C(=O)N3CCCC3)c1C)CC2	–	2.15% (inactive)
Cc1cc(C)c(NC(=O)CS(=O)CC(=O)Nc2cccnc2)c(C)c1 (configuration not stated)	–	-6.14% (inactive)
COc1ccc(NC(=O)Cn2c(=O)n(Cc3ccco3)c(=O)c3ccccc32)cc1	–	-4.83% (inactive)
CCOC(=O)c1c(SCC(=O)Nc2cccc(C)c2C)nc(=O)[nH]c1C	–	4.55% (inactive)
O=C(O)c1ccc(NC(=O)c2cccs2)cc1	–	-2.86% (inactive)
CN(Cc1ccccc1)C(=O)c1cc2c(=O)n(C)c3ccccc3c2s1	–	3.44% (inactive)
CCN(C(=O)CSc1nnc(C)n2c1cc1occc12)c1ccccc1	–	-4.51% (inactive)
COC(=O)c1ccc(C2NC(=O)NC(C)=C2C(=O)N(C)C)cc1 (configuration not stated)	–	-7.98% (inactive)
COc1ccc(Cl)cc1NC(=O)C(C)Sc1nc2c(c(=O)[nH]1)CCCC2 (configuration not stated)	–	-3.86% (inactive)
COc1ccccc1NC(=O)CSC1=Nc2ccccc2C2=NC(CC(=O)NCc3cccs3)C(=O)N12 (configuration not stated)	–	-5.88% (inactive)
CSc1ccc(CCNC(=O)C2CCN(c3nnc(-n4cccc4)s3)CC2)cc1	31.6 µM (active)	–
O=C(CCS(=O)(=O)c1ccccc1)N(Cc1cccnc1)c1nc2c(F)cccc2s1	–	15.4% (inactive)
CCCOC(=O)c1c(NC(=O)c2cnn3c2NC(c2ccccc2)CC3C(F)(F)F)sc2c1CCCC2 (configuration not stated)	5.01 µM (active)	–
Cc1ccccc1-c1nc(CS(=O)(=O)CC(=O)Nc2cc(Cl)cc(Cl)c2)c(C)o1	–	-28.1% (inactive)
Cc1ccc(NC(=O)c2cc3cc(C)ccc3n2C)cc1	–	-3.53% (inactive)
Cc1ccc(CCC(=O)Nc2ncc(Cc3cc(Cl)ccc3Cl)s2)o1	25.1 µM (active)	–
O=C(CCCCn1c(=O)[nH]c2ccccc2c1=O)NCc1ccc2c(c1)OCO2	–	8.55% (inactive)
COc1ccc2oc(-c3ccc(C)c(NC(=O)c4sc5ccccc5c4Cl)c3)nc2c1	–	-7.77% (inactive)
O=C(Nc1ccc(N2C(=O)c3cccc4cccc(c34)C2=O)cc1)c1ccc(N2CCCCC2)c([N+](=O)[O-])c1	7.94 µM (active)	–

Compound	Potency	max response, negative = inhibition
Cc1ccc(C(=O)Nc2nnc(-c3cccs3)s2)cc1C	15.8 µM (active)	–
Cc1ccc(-c2nc3ccccc3[nH]2)cc1NC(=O)c1sc2ccccc2c1Cl	7.94 µM (active)	–
O=C(OCc1nc2ccccc2[nH]1)C1CCCCC1	–	6.92% (inactive)
N/C(=N\c1nc2ccccc2o1)NC(=O)C(Cc1ccccc1)N1C(=O)c2ccccc2C1=O (configuration not stated)	25.1 µM (active)	–
CCC(=O)Nc1ccc2nc(SCC(=O)N3CCc4ccccc43)sc2c1	–	26.9% (inactive)
CC(C)c1ccc(NC(=O)Cn2nnc(C(=O)NCCc3ccccc3)c2N)cc1	3.16 µM (active)	–
COc1ccc(Br)cc1C(=O)NC(=S)Nc1cc(-c2nc3ccccc3[nH]2)ccc1C	10 µM (active)	–
Cc1cc2[nH]ncc2cc1NC(=S)NC(=O)c1ccccc1	–	0.868% (inactive)
O=C(CSc1nc2ccccc2nc1Cc1ccccc1)N1CCCCC1	–	-0.222% (inactive)
CCCCN1CC(c2nc3ccccc3n2CCCCOc2ccc(C)cc2C)CC1=O (configuration not stated)	–	1.93% (inactive)
Cc1ccc(Nc2c(-c3ccc(C)cc3)nc3cnccn23)cc1	–	5.6% (inactive)
O=C(COC(=O)c1c2c(nc3ccccc13)/C(=C\c1cccs1)CCC2)Nc1ccccc1Cl	31.6 µM (active)	–
COc1cccc(NC(=O)C(Sc2nc3ccccc3c(=O)n2CC(C)C)c2ccccc2)c1 (configuration not stated)	5.01 µM (active)	–
CCOC(=O)c1c(NC(=O)COc2cc(C)ccc2C(C)C)sc(C)c1C	–	8.07% (inactive)
Cc1ccc2oc(=O)c3cnn(CC(=O)N4CCN(c5cccc(Cl)c5)CC4)c3c2c1	–	-11.7% (inactive)
COc1cc(NS(=O)(=O)c2ccccc2)ccc1-n1nc(C)cc1C	–	4.04% (inactive)
COc1ccc(Cn2c(C(=O)O)c(CNCCc3cccs3)c3ccc(OC)cc32)cc1	–	-3.19% (inactive)
CCc1nnc(NC(=O)CSc2nc3c(c(=O)n2-c2ccccc2OC)SCC3)s1	12.6 µM (active)	–
Cc1ccc2c(=O)cc(C(=O)Nc3sc4c(c3C(=O)NCc3cccnc3)CCCC4)oc2c1	–	-7.89% (inactive)
Cc1ccc(CNC(=O)Cn2c(=O)ccc3cc(S(=O)(=O)N4CCCC4)ccc32)cc1	–	-9.4% (inactive)
COc1ccc(C(=O)c2c(C)oc3cc([N+](=O)[O-])c(O)c([N+](=O)[O-])c23)cc1	–	-3.8% (inactive)
CC(C)(C)OC(=O)N1CCC(c2c(C(=O)NCCc3ccsc3)cnn2-c2ccc(F)cc2F)CC1	–	-13.2% (inactive)

Compound	Potency	max response, negative = inhibition
CC(C(=O)Nc1ccc(Cl)cc1Cl)N1CC=C(c2ccccc2)CC1 (configuration not stated)	–	3.73% (inactive)
COC(=O)C(C)N(C#N)c1nc(C)nc(C)n1 (configuration not stated)	–	1.82% (inactive)
Oc1ccc(-c2nc3ccc(Cl)cn3c2Nc2ccc3c(c2)OCO3)cc1	–	-3.92% (inactive)
O=C(NCCS(=O)(=O)N1CCN(c2ccc(F)cc2)CC1)c1ccccc1Br	–	-13% (inactive)
CCOC(=O)c1cc2c(=O)n3ccccc3nc2n(CCCOC)c1=NC(=O)C(C)Oc1ccccc1 (configuration not stated)	–	-4.02% (inactive)
Cc1c(Cl)cccc1-c1ccc(CNCCCSc2nnnn2C)o1	–	-7.09% (inactive)
CC(=O)Nc1ccc(NC(=O)CCCc2nc(-c3ccc(C(C)(C)C)cc3)no2)cc1	–	-10.5% (inactive)
NC(=O)N1CCCC1C(=O)Nc1ccc(Cl)c(Cl)c1 (configuration not stated)	–	-7.92% (inactive)
Oc1c(C(c2ccc(F)cc2)N2CCN(Cc3ccccc3)CC2)sc2nc(-c3ccco3)nn12 (configuration not stated)	–	1.08% (inactive)
COc1cccc(CNc2nccn(-c3ccc(OC)c(OC)c3)c2=O)c1	–	4.88% (inactive)
CCc1nn(CC(=O)N2CCN(c3cccc(C(F)(F)F)c3)CC2)c(=O)c2cc3occc3n12	–	-20.3% (inactive)
CCCC1=Nc2cc(C(=O)NCc3ccco3)ccc2Sc2ccccc21	–	-12.6% (inactive)
Cc1ccc(-c2nn3c(=O)cc(CN4CCN(C(=O)Nc5cccc(C(F)(F)F)c5)CC4)nc3s2)cc1	–	-9.63% (inactive)
CC(=O)Nc1ccc(NC(=O)c2cc3sccc3n2Cc2ccc(F)cc2)cc1	–	23.5% (inactive)
Cc1cccc(CSc2nc3ccncc3n2Cc2ccc(C(=O)O)cc2)c1	–	-13.3% (inactive)
CC(C)CC(=O)Nc1cc(C(F)(F)F)ccc1N1CCOCC1	–	-0.397% (inactive)
Cc1ccc(C)c(Cn2c(=O)n(CCC(=O)NCc3ccc4c(c3)OCO4)c(=O)c3sccc32)c1	–	-5.68% (inactive)
COc1ccccc1-c1nc(C(F)(F)F)c(OC)o1	–	-2.62% (inactive)
COc1ccc(C(=O)CSc2nnc(NC(=O)C3CC(=O)N(c4cccc(OC)c4)C3)s2)cc1 (configuration not stated)	–	-5.43% (inactive)
CCOc1ccc(NC(=O)CSc2nc3ccccc3c(=O)n2Cc2cccs2)cc1	–	-21.1% (inactive)
Brc1ccc(-c2csc(N/N=C/c3ccc4c(c3)OCO4)n2)cc1	10 µM (active)	–
COc1ccc(NC(=O)c2ccc(OC)cc2)cc1	–	-1.58% (inactive)

Compound	Potency	max response, negative = inhibition
COC(=O)c1ccc(NC(=O)CSc2n[nH]c(-c3ccccc3)n2)cc1	–	-7.41% (inactive)
O=C(CN1CCN(c2ccc(Cl)cc2)CC1)N1CCCC1	–	-5.28% (inactive)
COc1ccc(Nc2ncc3c(n2)CCN(C(=O)OC(C)(C)C)C3)cc1	–	-2.11% (inactive)
COc1cccc(NC(=O)CSc2cc(=O)n(C)c3ccc(Cl)cc23)c1	–	-14.5% (inactive)
Cc1ccccc1-c1nc2cc(NC(=O)c3cccc(OCCC(C)C)c3)ccc2o1	–	-8.64% (inactive)
CCOc1ccc(-c2cc3c(=O)n(CC(=O)NCc4ccc(OC)cc4)ccn3n2)cc1	–	4.06% (inactive)
Cc1cnc(NC(=O)CSc2nnc(-c3ccc(Cl)cc3Cl)n2N)s1	–	-2.62% (inactive)
Cc1ccc(NC(=O)NC(C)c2c(-n3cccc3)sc(C)c2C)c(C)c1 (configuration not stated)	–	-10.8% (inactive)
Cc1ccc(Cc2cnc(NC(=O)/C(C#N)=C/c3ccc(-c4cccc([N+](=O)[O-])c4)o3)s2)cc1	3.16 µM (active)	–
Cc1ccc(C(=O)N2c3ncnn3C3(CCCCC3)[C@@H]3CCCC[C@@H]32)cc1	–	9.53% (inactive)
O=C1/C(=C/c2ccc3c(c2)OCO3)CCC/C1=C\c1ccc2c(c1)OCO2	–	-11.7% (inactive)
Cc1ccc(OCCCC(=O)Nc2ccc(N3CCOCC3)cc2)cc1	–	-0.526% (inactive)
Cc1ccc(-n2c(C)cc(/C=N/Nc3ccc([N+](=O)[O-])cn3)c2C)c(C)c1	3.98 µM (active)	–
CC(=O)c1ccc(N2CCN(c3nc4c(S(=O)(=O)c5ccccc5)nnn4c4ccc(Cl)cc34)CC2)cc1	–	0.808% (inactive)
COC(=O)c1c(NC(=O)CCCOc2ccccc2)sc2c1CCC(C)C2 (configuration not stated)	–	0.0824% (inactive)
COc1cc(NC(=S)NCCSc2ccc(C)cc2)cc(OC)c1	0.251 µM (active)	–
Cc1sc2ncnc(Sc3nc4ccccc4s3)c2c1C	–	-16.3% (inactive)
O=C(c1ccc(Br)cc1)N(Cc1cccs1)c1ccc(F)cc1	–	11.6% (inactive)
Cc1cccc(C(=O)N2CCc3cc(CNC(=O)Cc4ccc(F)cc4)ccc32)c1	–	-5.89% (inactive)
O=C(NC(c1ccccc1)c1ccccc1)N1CCN(CCO)CC1	–	-2.87% (inactive)
CCOC(=O)c1c(NC(=O)c2ccc(S(=O)(=O)N(CC)CC)cc2)sc2c1CCCCC2	–	8.24% (inactive)
